High-throughput results as filed in PubChem.
Compounds with a hit are over-represented: about 4.3% of the library has one in this group of screens.
Wnt bcat act: Wnt/beta-catenin pathway activation; Wnt/beta-catenin reporter cell assay, activator, plate reader; 300,000 compounds, 1.2% hits; activation, % at 9.35 µM; in the data active = activation above about 30%, passing the limit was not always enough;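 also: 0% = neutral control wells and 100% = positive control wells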
esBAF inh: blocks esBAF chromatin remodeling in mouse ES cells | 350,000 compounds, 2% hits | reporter increase, % at 12.5 µM | Bmi1-luciferase knock-in reporter, 24 h; 100% = twice the neutral-well signal; in the data active = activation above about 40%;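 also: 0% = median of the plate's neutral control wells and 100% = double that signal; a rise in the Bmi1 reporter signal indicates esBAF inhibition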
MLL AF4-AF9 inh: blocks AF4 peptide binding to human AF9; P42568; AlphaScreen, biotin-AF4 peptide binding to FLAG-AF9; inhibition, % at 10 µM; 350,000 compounds, 0.47% hits;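 active = every replicate reaching a set inhibition limit, whatever the replicate mean, cut at about 25% in these data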;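 also: 0% = plate neutral control median and 100% = total signal loss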
SMARCA2 activ: activators of SMARCA2 function; MG213 cells, MMTV-luciferase reporter, dexamethasone, overnight; activation, % at 9.1 µM; 370,000 compounds, 1% hits; AID 652017; in the data active = activation above about 7.8%;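 also: 0% = vehicle wells and 100% = reference activator wells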
FGF22 binding-1: shifts melting point of recombinant human FGF22; recombinant FGF22 thermal shift, SYPRO orange fluorescence; percent of sucrose octasulfate shift, DMSO zero; activity (Tm shift, normalised), % at 9.99 µM; Q9HCT0; 340,000 compounds, 1.5% hits;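 active = mean Tm shift, scaled 0 neutral to 100 positive control, at about 1.3% or above, every replicate too, limit read from the data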
Target sequence (Q9HCT0 whole entry, looked up): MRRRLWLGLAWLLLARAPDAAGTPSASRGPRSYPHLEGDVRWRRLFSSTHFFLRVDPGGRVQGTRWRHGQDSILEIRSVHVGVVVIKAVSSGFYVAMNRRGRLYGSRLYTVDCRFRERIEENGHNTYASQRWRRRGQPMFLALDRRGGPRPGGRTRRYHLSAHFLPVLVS
MITF TRPM1 HTS: increases MITF-driven TRPM1 promoter luciferase signal | 300,000 compounds, 0.75% hits | SK-MEL-5 TRPM1-promoter luciferase, 24 h; % of positive control, neutral wells = 0 | activation, % at 12.5 µM | AID 588334;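 active = mean activation of at least 80% with every replicate also reaching 80%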;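 also: 0% = neutral control wells and 100% = parthenolide positive control wells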
FGF22 binding-2: binders of human FGF22 by thermal shift; 1,000 compounds, 2% hits; shares compounds with FGF22 binding-1; thermal shift activity, °C (ΔTm) at 38 µM; recombinant FGF22 thermal shift, SYPRO orange fluorescence;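 active = fitted rise in melting shift crosses a set limit at or below the top valid dose tested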
SYPRO no-protein: compound-only SYPRO artifact for FGF22 binders; shares compounds with FGF22 binding-1; compound-only SYPRO orange thermal shift counter-screen, no protein; AC50, µM (highest dose often 38 µM); 1,000 compounds, 2% hits; AID 743019;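 active = rising signal whose fitted curve reaches the 0.54 level within the top valid dose, showing a melting point, actives reach about 13 µM in these data; inactive = the rest, including activity in the opposite direction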; also: value is where the raw curve crosses a fixed level and not half-maximal
* hit, by the source's call; i = inactive; . = not tested or not shown; ! = a repeat was not active; [ ] = dose if it differs, or a comment.

SMILES	Wnt bcat act	esBAF inh	MLL AF4-AF9 inh	SMARCA2 activ	FGF22 binding-1	MITF TRPM1 HTS	FGF22 binding-2	SYPRO no-protein
CCNC(=O)C[C@@H]1CC[C@@H](NS(=O)(=O)c2ccc(C)cc2)[C@@H](CO)O1	.	5.2	-0.3	.	0.5	.	.	.
CC(C)CC(=O)Nc1ccc(C(=O)CN2C(=O)NC3(CCOc4ccccc43)C2=O)cc1 (stereo not drawn)	-4.6	-3.7	3.7	1.3	1.9*	-2.0	-0.156	i
CC(C)NC(=O)N(C)C[C@H]1Oc2c(NC(=O)C3CC3)cccc2C(=O)N([C@@H](C)CO)C[C@@H]1C	.	-0.4	-2.0	.	-0.1	.	.	.
COc1ccc(/C=C/C(=O)NC(=S)Nc2ccc(S(=O)(=O)Nc3cc(OC)ncn3)cc2)cc1	-1.1	.	0.7	2.1	0.3	2.6	.	.
Cc1ccc(OCc2cc(C(=O)N3CCCCCCC3)no2)cc1C	7.2	32.3	-2.3	5.5	0.1	36.6	.	.
Cc1cc(C)cc(C(=O)NCC(=O)N2CCN(c3cccc(Cl)c3)CC2)c1	-2.9	-0.8	1.9	-3.7	36.8*	-17.7	0.154	i
C[C@H]1CN([C@@H](C)CO)S(=O)(=O)c2ccc(C#Cc3ccncc3)cc2O[C@H]1CN(C)C(=O)Nc1ccc2c(c1)OCO2	.	14.4	9.1	.	1.4*	.	-0.237	i
COC(=O)CSc1ncnc2c1sc1nc3c(cc12)COC(C)(C)C3	0.1	.	-1.7	-1.8	0.0	-22.6	.	.
O=C(Nc1ccccc1F)c1ccc2snnc2c1	5.1	25.8	-14.7	6.6	-0.3	43.9	.	.
Cn1c(C(=O)Nc2ccc3c(c2)OCO3)cc2sccc21	.	32.8	.	3.5	.	62.1	.	.
COc1cccc(NC(=O)CN(C)C(=O)c2ccc(N3CCCCC3)c([N+](=O)[O-])c2)c1	2.5	0.2	-1.0	-1.4	2.1*	-2.9	0.304	i
C[C@H](CO)N1C[C@H](C)[C@H](CN(C)C(=O)Nc2ccc(C(F)(F)F)cc2)Oc2cc(-c3ccncc3)ccc2S1(=O)=O	.	1.4	0.2	.	1.4*	.	-0.199[42 µM]	i
COc1cccc(C(=O)Nc2ccc(NC(=O)c3ccco3)c(Cl)c2)c1	5.1	.	0.4	3.0	0.2	33.2	.	.
COc1ccc(OC)c(NC(=O)NNC(=O)CCCOc2ccc(Cl)cc2C)c1	3.9	.	0.8	-1.8	1.7*	2.9	0.028	i
CCc1ccc(NC(=O)c2ccc(-n3cncn3)c([N+](=O)[O-])c2)cc1	-1.3	13.7	7.8	-2.1	2.3*	4.4	0.104	i
CN1c2ccc(C#Cc3ccc(F)cc3)cc2[C@@H]2[C@@H](CCN2S(=O)(=O)c2ccccc2F)[C@H]1CO	.	0.9	-10.0	.	0.4	.	.	.
CC(=O)Nc1ccc(S(=O)(=O)Nc2nc3ccc([N+](=O)[O-])cc3s2)cc1	-14.2	.	2.5	-1.3	3.4*	3.4	-0.155	i
CC1(c2ccc3ccccc3c2)NC(=O)N(CC(=O)Nc2ncccc2O)C1=O (stereo not drawn)	-0.2	-1.8	-0.7	-2.5	1.7*	-0.7	0.14	i
CC1CCC/C(=C\Nc2ccc(O)cc2)C1=O (stereo not drawn)	.	33.0	.	-3.0	.	.	.	.
COc1ccc(N2C(=O)C(CC(=O)Nc3ccccc3)N(Cc3ccc4c(c3)OCO4)C2=O)cc1 (stereo not drawn)	-3.3	-3.1	4.0	.	1.4*	1.1	0.043	i
O=c1ccc2cc(S(=O)(=O)Nc3ccc(Br)cc3)ccc2o1	0.0	-6.5	-1.8	-3.1	1.4*	.	-0.019	i
CN(c1ccccc1)S(=O)(=O)c1cccc(NC(=O)c2ccc3ncsc3c2)c1	-2.1	4.7	0.6	-4.3	1.4*	-11.1	-0.047	i
C[C@@H]1CN([C@H](C)CO)C(=O)c2cc(NC(=O)Cc3ccccc3)ccc2O[C@@H]1CN(C)C(=O)NC1CCCCC1	.	1.7	-16.4	.	-0.7	.	.	.
O=C(C[C@H]1CC[C@H]2[C@@H](COC[C@H](O)CN2Cc2nccs2)O1)NCc1ccccc1F	.	2.7	0.4	.	1.6*	.	0.099[42 µM]	i
C/C(=C\C(=S)Nc1ccccc1)Nc1cccc2ccccc12	6.9	.	.	2.0	.	-7.8	.	.
SMILES	Wnt bcat act	esBAF inh	MLL AF4-AF9 inh	SMARCA2 activ	FGF22 binding-1	MITF TRPM1 HTS	FGF22 binding-2	SYPRO no-protein
COc1ccc(NC(=O)N(C)C[C@H]2OCCCC[C@@H](C)Oc3ccc(NC(=O)Nc4c(C)noc4C)cc3C(=O)N([C@H](C)CO)C[C@H]2C)cc1	.	3.5	0.5	.	-0.5	.	.	.
O=C(Nc1ccc(F)cc1)N[C@H]1CC[C@@H](CCn2cc(-c3ccccc3F)nn2)O[C@@H]1CO	.	3.3	-1.5	.	1.7*	.	0.171	i
COc1ccc(NC(=O)c2ccc(-n3cncn3)c([N+](=O)[O-])c2)cc1	-0.3	4.6	0.5	-1.4	0.1	-1.3	.	.
CCCNC(=O)N1[C@H](CO)[C@H](c2ccccc2)[C@H]1CNC(=O)C1CCC1	.	.	-4.3	.	.	.	.	.
O=C(NCC[C@H]1CC[C@H](NC(=O)C2CCOCC2)[C@@H](CO)O1)Nc1ccc(Cl)cc1	.	3.4	-8.3	.	1.5*	.	-0.047	i
O=C(C[C@@H]1CC[C@@H]2[C@H](COC[C@@H](O)CN2Cc2nccs2)O1)NCc1ccccc1F	.	-7.5	-2.9	.	0.0	.	.	.
Nc1c(N(CCO)C(=O)COc2ccc(Cl)cc2)c(=O)[nH]c(=O)n1Cc1ccccc1	-2.1	.	-0.3	0.9	1.8*	-1.5	0.053	i
O=C(N[C@@H]1CC[C@H](CC(=O)N2CCCCC2)O[C@@H]1CO)c1ccccn1	.	2.5	-0.5	.	-0.3	.	.	.
CCC1c2ccc(C)n2CCN1C(=O)Nc1ccccc1C(=O)OC (stereo not drawn)	.	-13.9	.	-0.9	.	-12.0	.	.
Cc1noc(C)c1S(=O)(=O)Nc1ccc2c(c1)C(=O)N([C@H](C)CO)C[C@H](C)[C@H](CN(C)C(=O)Nc1ccc3c(c1)OCO3)OCCCC[C@H](C)O2	.	4.4	2.7	.	-0.7	.	.	.
C[C@H](CO)N1C[C@H](C)[C@@H](CN(C)S(=O)(=O)c2ccccc2)Oc2ccc(NS(=O)(=O)c3cn(C)cn3)cc2C1=O	4.6	-2.3	-7.3	2.5	2.3*!	0.8	0.026	i
C[C@H](CO)N1C[C@H](C)[C@H](CN(C)S(=O)(=O)c2ccc(F)cc2)Oc2ccc(NC(=O)NC3CCCCC3)cc2C1=O	.	-4.8	1.2	.	-0.5	.	.	.
